Assay outcomes from PubChem.
Many of the other results were omitted from the sample, so hits are more common in it than they were.
Pf Dd2 inh – Plasmodium falciparum Dd2 growth inhibition | P. falciparum Dd2 growth, SYBR Green, 72 h | 4.3% of 120,000 active | Potency, µM (highest dose often 28.9 µM), for the others: top-dose activity, negative = inhibition, most hits filed as inhibitors; active = well fitted inhibition curve with a large enough effect;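 also: plate controls were DMSO vehicle for no effect and reference drug for full effect; nearly all actives have a fitted effect of over 65% in size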
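Infected erythrocytes (Dd2, 0.3% parasitemia, 2.5% hematocrit final) are added to compound in RPMI-1640/Albumax II medium, grown 72 h at 37C in low oxygen, then lysed with saponin/Triton-X containing SYBR Green and read by fluorescence.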
Starred values were filed as active, the others as inactive; i = inactive; [ ] = another dose, or the depositor's remark. Potency is read from the fitted curve at half-maximal effect.

SMILES	Pf Dd2 inh
O=C(NCC1(COc2ccc(C(F)(F)F)cn2)C[C@@H](O)[C@@H](O)C1)C1CC1 (stereo not given in full)	9.9%[44.1 µM]
C[C@]1(CO)[C@H]2Cc3sc(NC(=O)c4c(F)cccc4F)nc3[C@@H](CC(=O)NC3CCCC3)[C@]2(C)CC[C@H]1O	5.01µM*
O=C(c1ccc(C(F)(F)F)cc1)N1CCC(N2CCCC2=O)CC1	12.8%
O=C(NC1CCCCC1)C1CC(=O)N(c2n[nH]c3cccc(F)c23)C1 (stereo not given)	0.0%
CCOc1ccccc1CN1CCC2(CCN(C(=O)NC3CCCC3)CC2)Oc2ccccc21	-3.6%
O=C(N[C@@H](Cn1ccc(=O)[nH]c1=O)C(=O)O)C1CCCCC1	-11.3%[44.1 µM]
COC(C)(C)C(=O)N1CCN(c2nc(-c3ccccc3)nc3c2CCC3)CC1	i
CN1C(=O)CCC2(CNC(=O)c3n[nH]c(=O)c4ccccc34)CCC=C12 (stereo not given)	-3.6%
CC(C)(C)C(=O)Nc1nc2c(s1)C[C@@H]1[C@](C)(CO)[C@H](O)CC[C@@]1(C)[C@@H]2CC(=O)NCCN1CCOCC1	12.3%
CN(Cc1nc(-c2ccccc2)cs1)C(=O)COc1ccc(F)cc1F	-11.7%
CCc1noc([C@@H]2CC(F)(F)CN2C(=O)CCn2ccnc2)n1	3.6%
Cc1ccc(/C=C/c2onc(C)c2S(=O)(=O)N2CCC(C(=O)N3CCN(c4cccc(C)c4)C(C)C3)CC2)cc1 (stereo not given)	i
CCCCNC(=O)c1c(C)oc2ncn(CC(C)C)c(=O)c12	i
CNC(=O)[C@H]1C[C@H](Oc2cccnc2)CN1S(=O)(=O)c1ccc(F)cc1	9.1%
COc1ccccc1-c1nnc2n1C(C(=O)N1CCN(c3ncccn3)CC1)CC2 (stereo not given)	12.6%
CCc1ccccc1Nc1sc(C(=O)c2ccccc2)c(N)c1S(=O)(=O)c1ccccc1	11.2µM*
Cc1ccc(CN2COc3ccc4c(C)cc(=O)oc4c3C2)cc1	3.98µM*
C#CCNC(=O)C[C@@H]1c2nc(NC(=O)c3ccc(F)cc3)sc2C[C@@H]2[C@](C)(CO)[C@H](O)CC[C@]21C	-12.9%
COc1ncccc1CNC[C@H]1O[C@@H]2C[C@@H](CC(=O)NCc3nccn3C)O[C@@H]2[C@@H]1O	-5.3%[44.1 µM]
CCOC(=O)N1CCc2c(sc3c2C(=O)NC(c2cc(OC)c(O)c(OC)c2)N3)C1 (stereo not given)	-14.7%
COc1ccccc1-c1ccc2ncc(Nc3cccc(O)c3)n2n1	12.6µM*
Cc1cccc(-c2nn3c(=O)cc(CN4CCN(S(=O)(=O)c5ccc(Cl)cc5)CC4)nc3s2)c1	8.91µM*
O=C(NC1CCCc2c1cnn2-c1ccc(F)cc1F)c1c(F)cccc1Cl (stereo not given)	-23.9%
COc1ccc(C)cc1NC(=O)C(=O)NCC1(c2ccccc2)CCCC1	14.9%
Cc1nn(-c2ccc(F)cc2)c(C)c1[C@@H]1C=C[C@@H](NC(=O)NC(C)C)C1	8.91µM*
SMILES	Pf Dd2 inh
CCCNC(=O)O[C@@H]1CC[C@]2(C)[C@H](CC[C@@H](O)[C@H]2CC(=O)N2CCCC2)[C@]1(C)CO	0.2%[44.1 µM]
Cc1ccc(NC(=O)C2CCN(C(=O)c3nnn4c3COC(c3ccc(C)cc3)C4)CC2)cc1 (stereo not given)	i
CC(=O)C1=C(c2ccc(C)cc2)N(C(C)=O)n2c(nnc2-c2ccccc2)S1	7.94µM*
CN(c1ccccc1)c1cc(=O)c2ccnc(NCCc3ccccn3)c2o1	i
COc1ccc(-n2nc(C(=O)NCc3ccc(F)cc3)c3c4ccccc4n(C)c3c2=O)cc1	1.9%
O=C(CCC1N=C2c3ccccc3N=C(SCc3cccc(Cl)c3)N2C1=O)NCc1cccs1 (stereo not given)	82.2%
CC(C)C[C@@H]1N[C@H](C(=O)NCC2CC2)Cc2cn(Cc3cccnc3)c3cccc1c23	-37.7%[44.1 µM]
O=C(CC1CCCCC1)N1CCC(n2cc(-c3nc(-c4ccccc4)no3)nn2)CC1	i
Cc1nc2n(c1C(=O)Nc1cc(-c3ccc(F)cc3)[nH]n1)CCC(Nc1ccc(F)cc1)C2 (stereo not given)	8.91µM*
CCCn1cc(S(=O)(=O)c2ccc(CC)cc2)c(=O)c2cc(F)c(N3CCN(C)CC3)cc21	7.08µM*
Cc1cccc(-c2nn3c(=O)cc(CN4CCN(C(=O)c5ccccc5Br)CC4)nc3s2)c1	-21.1%
COc1cc(NC(=O)C2CCN(C(=O)c3ncn4c3COC(c3ccccc3)C4)CC2)cc(OC)c1 (stereo not given)	-15.0%
CCN(CC)C(=O)c1sc2c(c1C)c(=O)n(CCc1ccccc1)c(=O)n2Cc1ccc(C)cc1	11.2µM*
CC(=O)N1CC(CO)C2(CCN(Cc3c[nH]c4ccccc34)CC2)C1 (stereo not given)	46.5%
COCCN1C(=O)CCc2cc(NC(=O)CC(C)C)ccc21	-4.0%
COCCCN1CCCC2(CCN(C(=O)NCc3cccc(F)c3)C2)C1=O (stereo not given)	-8.2%
Cc1cccn2c(=O)cc(COc3cccc(NC(=O)Nc4cccc(Cl)c4)c3)nc12	i
CN(C)c1ccc2ncc(Nc3cccc(C(F)(F)F)c3)n2n1	i
Cc1cccc(NC(=O)C2(C)CCCCC(=O)N2)c1 (stereo not given)	3.7%
Cn1nnnc1C1CCCN(C(=O)c2cccc3[nH]ccc23)C1 (stereo not given)	-5.7%
CCOCCCNC(=O)c1cc2c(=O)n(C)c3ccccc3c2n1C	7.9%
CNC(=O)N1CCCC(Cc2ncc(C)n2C(C)C)C1 (stereo not given)	-12.3%
O=C(Nc1ccc(Oc2ccccc2)cc1)N[C@H]1CO[C@H]2[C@@H]1OC[C@@H]2n1cc(-c2ccccn2)nn1	-21.9%
Cn1ncc(CN2CCCC23CCN(c2ccc(C(F)(F)F)cn2)CC3)c1C1CC1	11.2µM*
CCCCN(C)C(=O)Cc1cccn1-c1cccc(Cl)c1	i
SMILES	Pf Dd2 inh
CCN(CC)C(=O)[C@@H]1CCC[C@@H](NC(=O)c2ccc3c(c2)OCO3)CN(C)C(=O)C1	34.1%[44.1 µM]
COc1ccc(CCNC(=O)c2cnn(-c3ccc(F)cc3)c2C2CCN(C(=O)OC(C)(C)C)CC2)cc1OC	7.94µM*
CCOC(=O)c1cnc(N2CCN(c3ccc(OC)cc3)CC2)c2ccccc12	12.2%
COc1ccc(CCN2CC(C(=O)NCCc3ccc(C)cc3)CC2=O)cc1OC (stereo not given)	24.1%
CN1C[C@H](NCC2CC2)CCC[C@@H](C(=O)NC2CCOCC2)CC1=O	3.2%[44.1 µM]
CCOc1ccc2c(n1)CCN(C(=O)c1cnccn1)C2	28.0%
O=C(C1CCCC1)N1CCN(C2CCN(CCc3ccccc3)C2=O)CC1 (stereo not given)	4.5%
CCc1ccc(-n2c(=O)c3c4c(sc3n(CC(=O)c3ccc(Br)cc3)c2=O)CCC4)cc1	-24.5%
CC(C)C[C@@H](NC(=O)C1=C[C@@H](NC(=O)c2ccco2)[C@@H](O)[C@H](O)C1)C(N)=O	13.9%[44.1 µM]
C#CCNC(=O)C1CCCN(c2nc3ncccc3o2)C1 (stereo not given)	-9.2%[44.1 µM]
Cc1cc(C(=O)N(C)CC2CCCN(CCc3ccccc3F)C2)n[nH]1 (stereo not given)	-27.9%
O=C(c1cccc(-n2cnnc2)c1)N1CCCC(Nc2ccc(F)c(F)c2)C1 (stereo not given)	11.3%
COc1ccc(-c2nc(-c3c(C)noc3C)cc3cc(C(C)C)oc23)cn1	8.91µM*
COCCNC(=O)C[C@@H]1c2nc(NC(=O)c3ccnc(Cl)c3)sc2C[C@@H]2[C@](C)(CO)[C@H](O)CC[C@]21C	-20.9%
Cc1cncc(C(=O)N[C@@H]2CN(Cc3ccccc3)C[C@H]2CN(C)C)c1	-9.0%
COc1ccccc1OC(C)C(=O)NCC1(N2CCOCC2)CCCCC1 (stereo not given)	i
O=C(CN1C(=O)C2(SCC(=O)N2c2ccccc2)c2ccccc21)NCc1ccccc1 (stereo not given)	-13.7%
CCN1c2cc(C(=O)Nc3ccc(OC(F)(F)F)cc3)ccc2C(=O)N2CCCC21 (stereo not given)	-14.7%
